# Compound activity (PubChem)
# SW480 rerep = A quantitative high throughput screen for small molecules that induce DNA re-replication in SW480 colon adenocarcinoma cells. SW480 DNA re-replication, Hoechst DNA content imaging, 48 h. Potency, µM (highest dose often 46.1 µM), for inactives: at the top dose re-replication activation, hits mostly activators. hit rate 1.8% among 340,000; also: potency is read from the fitted curve at half-maximal effect; % of control where 0% means no effect; nearly all actives have a fitted effect of over 55% in size
#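 Quantitative HTS format with DMSO vehicle controls; 48 hr drug incubation at 37 C, then 40 min Hoechst staining and scanning imager measurement at 405 nm excitation.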
# IL-1B inflam inh = qHTS for Inhibitors of Inflammasome Signaling: IL-1-beta AlphaLISA Primary Screen; hit rate 4.7% among 360,000; THP-1 LPS/ATP IL-1B secretion, AlphaLISA, 16 h; hits give low values; activity change, % at 57.5 µM; AID 743279, 2014; in the data active = activity change below about -50%; inconclusive = mostly about -30% to -49%; also: % is scaled to controls: 0 for no effect and ±100 for the full control effect
#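 Secreted IL-1B measured by AlphaLISA bead assay after 16 h compound exposure of THP-1 cells; compounds (final up to 57.5 uM) added 1 h before LPS (250 ng/mL) and ATP (1.25 mM) stimulation; lower signal means less secretion.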
# Vif-A3G inh = qHTS for Inhibitors of Vif-A3G Interactions: qHTS; HeLa A3G-eYFP + Vif (tagged APOBEC3G with the HIV-1 protein that degrades it), YFP fluorescence, overnight; DNA dC->dU-editing enzyme APOBEC-3G (Homo sapiens), Q9HC16; Potency, µM (series often up to 46.1 µM), inactives show at the highest dose activity, negative = active, most hits filed as inhibitors; hit rate 0.076% among 410,000; AID 602310, 2012; also: potency is read from the fitted curve at half-maximal effect; % is scaled to controls: 0 for no effect and ±100 for the full control effect; nearly all actives have a fitted effect of over 60% in size
# Target sequence (Q9HC16 whole entry, looked up): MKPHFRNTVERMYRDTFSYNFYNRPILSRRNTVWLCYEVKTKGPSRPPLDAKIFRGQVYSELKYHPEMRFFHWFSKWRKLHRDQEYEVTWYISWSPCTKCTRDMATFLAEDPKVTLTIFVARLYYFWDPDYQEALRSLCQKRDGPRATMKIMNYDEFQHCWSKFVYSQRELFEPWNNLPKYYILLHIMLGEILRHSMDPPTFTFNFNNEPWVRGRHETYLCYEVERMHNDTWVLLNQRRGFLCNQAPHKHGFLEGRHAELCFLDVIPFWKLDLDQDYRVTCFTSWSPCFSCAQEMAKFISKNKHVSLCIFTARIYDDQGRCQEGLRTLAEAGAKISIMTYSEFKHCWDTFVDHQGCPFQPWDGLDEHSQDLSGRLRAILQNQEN
#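 HeLa cells stably expressing Vif and C-terminally eYFP-tagged A3G, seeded overnight at 37 deg C, then exposed to compound by pintool overnight at 37 deg C. Rise in yellow fluorescence (Ex 488/Em 500-530, Acumen) marks blocked Vif-driven A3G degradation.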
# Giardia killer = Small Molecules that selectively kill Giardia lamblia: qHTS. Giardia lamblia trophozoite viability. activity change, % at 7.66 µM, hits read low. hit rate 0.15% among 340,000; in the data active = activity change below about -80%; inconclusive = between about -30% and that limit;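 also: parasites exposed to compound for two days anaerobically before the ATP read; % is scaled to controls: 0 for no effect and ±100 for the full control effect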
#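 Giardia trophozoites, 100 cells per well, were exposed to compounds for 48 hrs at 37 deg C under anaerobic conditions; viability was then read as ATP content by bioluminescence after 15-30 min at room temperature.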
# MCF10A rereplic = A quantitative high throughput screen for small molecules that induce DNA re-replication in MCF 10a normal breast cells | AID 624296, 2012 | MCF 10A DNA re-replication, Hoechst nuclear intensity, 48 h | Potency, µM (series often up to 46.1 µM), inactives show at the top dose activity, positive = re-replication, most hits filed as activators | hit rate 2.9% among 350,000; also: potency is read from the fitted curve at half-maximal effect; % of control where 0% means no effect; nearly all actives have a fitted effect of over 50% in size
# Vif-APOBEC3F blk = qHTS for Inhibitors of Vif-A3F Interactions: qHTS; HeLa A3F-eYFP + Vif (tagged APOBEC3F with the HIV-1 protein that degrades it), YFP fluorescence increase; Potency, µM (highest dose often 46.1 µM), for the others: at the top dose activity, negative = active; hit rate 0.2% among 390,000; AID 602313, 2012; also: potency is read from the fitted curve at half-maximal effect; % of control where 0% means no effect; nearly all actives have a fitted effect of over 65% in size
#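 Fluorescence increase (Ex 488/Em 500-530) after overnight compound treatment at 37 deg C flags inhibition of Vif-driven A3F-eYFP loss in stable HeLa A3F-eYFP/Vif cells seeded overnight beforehand.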
# An asterisk follows results filed as active; ? = inconclusive; / = not tested or not shown; [ ] = remark or other dose. Hits are enriched below; roughly 6.9% of the tested compounds scored in any of these assays. Unless noted, calls follow the shape of the dose curve; as a rule, active = well fitted curve in the direction sought with a large enough effect; inconclusive = small, poorly fitted or top-dose-only effect, or another doubt; inactive = no such curve, though single readings can be large; an effect the other way counts as inactive or inconclusive.
SMILES,SW480 rerep,IL-1B inflam inh,Vif-A3G inh,Giardia killer,MCF10A rereplic,Vif-APOBEC3F blk
O=C(Cn1c(=O)ccc2cc(S(=O)(=O)N3CCCC3)ccc21)Nc1ccc(Cl)cc1,/,/,-3%,/,/,4%
CC(=O)c1cc2ccc(O)cc2oc1=O,18µM*,-9,0%,1,21µM*,2%
O=C(Nc1c(Cl)cc([N+](=O)[O-])cc1Cl)c1cc(Cl)ccc1O,/,/,-12%,-16,/,/
O=C(C1CCN(S(=O)(=O)N2CCC3(CC2)OCCO3)CC1)N1CCC(Cc2ccccc2)CC1,2%,-64*,0%,-4,5%,-2%
Cc1cccc(Cn2nnc3c(=O)[nH]c(C4CCN(C(=O)c5ccc(F)cc5)CC4)nc32)c1,/,/,1%,/,/,2%
CC(C)c1ccc(NC(=O)CSc2nc(=O)n(CCCN3CCOCC3)c3c2CCC3)cc1,14%,-63*,0%,-5,?,-8%
CCC(=O)c1cc(Br)ccc1OCC(=O)N1CCN(S(=O)(=O)c2ccccc2)CC1,1%,-58*,-8%,14,5%,3%
CCc1ccc(CN(Cc2ccco2)c2cnc(S(C)(=O)=O)nc2C(=O)Nc2ccc(C)c(Cl)c2)cc1,/,/,2%,/,/,6%
COc1cccc(N2CCN(c3ncnc4c3cnn4-c3ccc(C)cc3C)CC2)c1,5%,-79*,?,23,6.5µM*,-2%
COc1cccc(NC(=O)c2cc([N+](=O)[O-])ccc2NCc2cccnc2)c1,9%,-21,-17%,18,-1%,-12%
COc1ccc(OCC(=O)OC2CCN(C)CC2)cc1,-11%,2,-2%,-11,16%,0%
COc1cc2c(cc1OC)CN(c1nc(CN3CCCC3)nc3sc(C)c(C)c13)CC2,24%,-67*,1%,18,11%,0%
CN(C)Cc1c(C(=O)N/N=C/c2cccc(OCc3ccc(F)cc3)c2)nnn1-c1nonc1N,-2%,12,0%,-12,-5%,4%
CC[C@@H](C)[C@H](CNC)NC[C@@H](Cc1cccc2ccccc12)NCCc1cccc(C(F)(F)F)c1,?,-24,1%,-9,?,-3%
Cc1cc(C)cc(NC(=O)CSc2nc(=O)n(CCCN3CCOCC3)c3c2CCCC3)c1,1%,-52*,1%,-2,?,-1%
COc1ccc(/C=C/c2ccccn2)cc1,/,/,3%,/,/,/
COCCNC(=O)/C(C#N)=C/c1ccc(N2CCOCC2)o1,-1%,-10,-12%,-10,-24%,-10%
CCc1ccccc1N1C(=O)N(CC(=O)c2ccc(Cl)cc2)c2ccccc2S1(=O)=O,/,/,-2%,/,/,-9%
O=C(COC(=O)c1cc(S(=O)(=O)N2CCOCC2)c(Cl)cc1Cl)c1ccc[nH]1,-12%,-99*,0%,-2,?,-12%
CC(C)N1CCc2c(sc(NC(=O)c3cc(-c4cccs4)nc4ccccc34)c2C(N)=O)C1,?,-21,7.1µM*,19,18µM*,?
O=C1c2ccccc2CSc2c(O)cccc21,0%,-64*,-2%,-8,-1%,-3%
Cc1ccc2nc(NCc3ccccc3)c(C#N)cc2c1,?,30,0%,-12,15µM*,-14%
Cc1ccc(C2C3=C(NCCN=C3c3ccccc3)C(=O)N2c2ccccc2)cc1 (configuration not stated),?,-63*,0%,6,2%,0%
CCOC(=O)c1[nH]c2c(c1C)C(=O)CC(c1ccc(F)cc1)C2 (configuration not stated),?,126,?,7,?,-11%
O=C(C[C@H]1C[C@H](C(=O)N2CCOCC2)[C@@]2(CCC3CCCC3)c3[nH]c4cc(-c5ccco5)ccc4c3CCN2C1=O)NCCC1=CCCCC1,0%,?,5%,-14,-56%,7%
SMILES,SW480 rerep,IL-1B inflam inh,Vif-A3G inh,Giardia killer,MCF10A rereplic,Vif-APOBEC3F blk
CC(C)Cn1c([N+](=O)[O-])nc2c1c(=O)[nH]c(=O)n2C,?,-98*,-6%,-5,12µM*,5%
Cc1ccc(C2CC(c3cccs3)=NN2C(=O)CCl)cc1 (configuration not stated),?,-106*,-18%,-4,?,0%
Cc1ccc(C)c(-c2nc(Cn3c(=O)cc(-c4ccccc4)c4c(C)nn(C)c43)c(C)o2)c1,/,/,-2%,/,/,-4%
N#Cc1ccccc1NC(=O)CSc1nnc(N)s1,/,/,10%,/,/,-4%
O=C(NCc1ccccc1Cl)c1ccccc1NC(=O)c1nsc2ccccc12,/,/,6%,/,/,6%
Cc1nc2sc(C(N)=O)c(N)c2c2c1CCCC2,?,-95*,4%,-15,?,3%
COc1ccc2c(c1)c(=O)c(C(=O)c1ccc(F)cc1)cn2CC(=O)Nc1ccc2c(c1)OCO2,/,/,3%,/,/,?
COc1ccccc1OCCSc1nc2ccccc2n1CC(=O)N1CCOCC1,/,/,-2%,/,/,0%
CCCOc1ccc(CSC(=N)N)cc1C(=O)OC,-25%,-57*,-2%,19,6%,0%
CCc1nc(N2CCCCC2)c2oc3ccccc3c2n1,?,-8,-15%,-9,6%,-21%
NC(=O)N/N=C/c1cn(-c2ccccc2)nc1-c1ccccc1,-1%,?,-6%,-12,-5%,6%
C=CCNc1nc(-c2c(C)nc3sccn23)cs1,-2%,-28,2%,-12,13%,/
COc1ccc(S[C@@H](CCN2CC[C@H](C)CCC2=O)c2ccccc2)cc1,-2%,?,7%,10,18µM*,0%
CCc1ccccc1N(CC)C(=O)C1CCN(c2ncnc3c2nc2n3CCCCC2)CC1,?,-27,0%,-22,23µM*,5%
CCn1nnc2cc(C(=O)Nc3cc(C)ccc3C)ccc21,/,/,-18%,/,/,0%
N#CC1=C(Nc2ccccc2)SC=C(c2ccc(Cl)c(Cl)c2)N=C1N1CCOCC1,0%,-80*,0%,13,16µM*,-16%
C=CCNC(=S)N1CCN(c2ncc(C(F)(F)F)cc2Cl)CC1,-2%,-67*,0%,-10,25%,8%
CCn1nc(C)cc1C(=O)Sc1ccc(Cl)cc1Cl,-2%,-62*,-3%,2,?,?
COc1cc2c(cc1OC)C(c1ccc(F)cc1)N(c1ccccc1)C(=O)C2 (configuration not stated),/,/,-1%,/,/,1%
